Assay results taken from PubChem BioAssay (NCI).
Values joined by “and” are separate entries in the source; they are usually repeats but may differ in a detail not shown here. Identical values can stand only once. About 83,000 compounds went through this panel and 20% of them were active in at least one assay; those are over-represented in the sample as a whole.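 In brief: 96-well plates, 48 h treatment, single concentration, percent growth endpoint.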 Active and inactive are the calls of the source. How the source made its calls: active means growth percent below 10; inactive means the rest.

Experiments:
Assay in all cases: NCI-60 one-dose screen, 48 h (100 = growth as untreated, 0 = no growth, -100 = all killed)
SK-MEL-2 melanoma = system: SK-MEL-2 melanoma
EKVX NSCLC = conditions: 10 µM unless noted
SN12C renal = system: SN12C renal
UO-31 renal = system: UO-31 renal
TK-10 renal = system: TK-10 renal
ACHN renal = system: ACHN renal
CAKI-1 renal = system: CAKI-1 renal
A498 renal = conditions: 10 µM unless noted
CCRF-CEM leukemia = conditions: 10 µM unless noted
MOLT-4 leukemia = system: MOLT-4 leukemia
SR leukemia = conditions: 10 µM unless noted
RPMI-8226 leukemia = system: RPMI-8226 leukemia
OVCAR-8 ovarian = system: OVCAR-8 ovarian
OVCAR-5 ovarian = system: OVCAR-5 ovarian
OVCAR-4 ovarian = system: OVCAR-4 ovarian
SK-OV-3 ovarian = conditions: 10 µM unless noted
IGROV1 ovarian = conditions: 10 µM unless noted
OVCAR-3 ovarian = system: OVCAR-3 ovarian
HS 578T breast = system: HS 578T breast
NCI/ADR-RES ovarian = system: NCI/ADR-RES ovarian

Measured: growth

O=C(O)c1cc(=O)[nH]c(=O)[nH]1
inactive: SK-MEL-2 melanoma; 10 µM unless noted 111% and 65.2% | EKVX NSCLC 93.6% and 115% | SN12C renal; 10 µM unless noted 98.7% and 98.5% | UO-31 renal; 10 µM unless noted 78.8% and 42.2% | TK-10 renal; 10 µM unless noted 106% and 135% | ACHN renal; 10 µM unless noted 94.7% and 95.2% | CAKI-1 renal; 10 µM unless noted 94.9% and 119% | A498 renal 94.3% and 71.1% | CCRF-CEM leukemia 105% and 74.4% | MOLT-4 leukemia; 10 µM unless noted 98.5% and 91.5% | SR leukemia 104% | RPMI-8226 leukemia; 10 µM unless noted 98.2% and 71.6% | OVCAR-8 ovarian; 10 µM unless noted 102% and 76.4% | OVCAR-4 ovarian; 10 µM unless noted 107% and 101% | SK-OV-3 ovarian 104% and 112% | IGROV1 ovarian 103% | OVCAR-3 ovarian; 10 µM unless noted 114% and 112% | HS 578T breast; 10 µM unless noted 107% and 94.8%
107% (inactive) and -33.1% (active): NCI/ADR-RES ovarian; 10 µM unless noted
101% (inactive) and -23.6% (active): OVCAR-5 ovarian; 10 µM unless noted

CNc1ccc(Cl)cc1S(=O)(=O)c1ccccc1[N+](=O)[O-]
inactive: SK-MEL-2 melanoma; 10 µM unless noted 103% and 85.6% | EKVX NSCLC 103% and 94.5% | SN12C renal; 10 µM unless noted 89.8% and 98.3% | UO-31 renal; 10 µM unless noted 91.8% and 92.6% | TK-10 renal; 10 µM unless noted 99.7% and 95% | ACHN renal; 10 µM unless noted 107% and 97.9% | CAKI-1 renal; 10 µM unless noted 84.6% and 41.1% | A498 renal 118% | CCRF-CEM leukemia 84.9% and 93.3% | MOLT-4 leukemia; 10 µM unless noted 85.6% and 103% | SR leukemia 86.3% and 88.2% | RPMI-8226 leukemia; 10 µM unless noted 87.3% | OVCAR-8 ovarian; 10 µM unless noted 105% | OVCAR-5 ovarian; 10 µM unless noted 90.2% and 105% | OVCAR-4 ovarian; 10 µM unless noted 87.6% and 60.6% | SK-OV-3 ovarian 120% and 110% | IGROV1 ovarian 78.8% and 104% | OVCAR-3 ovarian; 10 µM unless noted 105% and 104% | HS 578T breast; 10 µM unless noted 96.7% | NCI/ADR-RES ovarian; 10 µM unless noted 36.7% and 90.6%

CC(=O)/C(N=Nc1ccc(S(=O)(=O)c2ccc(N=N/C(C(C)=O)=C(/C)O)cc2)cc1)=C(\C)O
inactive: SK-MEL-2 melanoma; 10 µM unless noted 117% | EKVX NSCLC 116% | SN12C renal; 10 µM unless noted 110% | UO-31 renal; 10 µM unless noted 83.5% | TK-10 renal; 10 µM unless noted 108% | ACHN renal; 10 µM unless noted 104% | CAKI-1 renal; 10 µM unless noted 100% | A498 renal 100% | CCRF-CEM leukemia 85.9% | MOLT-4 leukemia; 10 µM unless noted 100% | SR leukemia 101% | RPMI-8226 leukemia; 10 µM unless noted 86.7% | OVCAR-8 ovarian; 10 µM unless noted 102% | OVCAR-5 ovarian; 10 µM unless noted 110% | OVCAR-4 ovarian; 10 µM unless noted 107% | SK-OV-3 ovarian 112% | IGROV1 ovarian 92.9% | OVCAR-3 ovarian; 10 µM unless noted 105% | HS 578T breast; 10 µM unless noted 109% | NCI/ADR-RES ovarian; 10 µM unless noted 102%

O=[N+]([O-])c1ccc(NC(c2ccccc2)c2ccc3cccnc3c2O)cc1 (configuration not stated)
active: UO-31 renal; 10 µM unless noted -2.13% | CAKI-1 renal; 10 µM unless noted 2.88% | MOLT-4 leukemia; 10 µM unless noted 9.81% | SR leukemia 6.12%
inactive: SK-MEL-2 melanoma; 10 µM unless noted 36.3% | EKVX NSCLC 19.9% | SN12C renal; 10 µM unless noted 14.8% | TK-10 renal; 10 µM unless noted 42.7% | ACHN renal; 10 µM unless noted 15.8% | A498 renal 55.8% | CCRF-CEM leukemia 10.2% | RPMI-8226 leukemia; 10 µM unless noted 22% | OVCAR-8 ovarian; 10 µM unless noted 17% | OVCAR-5 ovarian; 10 µM unless noted 58.9% | OVCAR-4 ovarian; 10 µM unless noted 22.2% | SK-OV-3 ovarian 34.9% | IGROV1 ovarian 10.9% | OVCAR-3 ovarian; 10 µM unless noted 30.7% | HS 578T breast; 10 µM unless noted 35.6% | NCI/ADR-RES ovarian; 10 µM unless noted 11.7%

COc1cc2oc3cc(=O)cc4oc(-c5ccccc5)cc(c2c2c1CCC(c1ccccc1)O2)c43 (configuration not stated)
inactive: SK-MEL-2 melanoma; 10 µM unless noted 95.8% | EKVX NSCLC 88.4% | SN12C renal; 10 µM unless noted 78.3% | UO-31 renal; 10 µM unless noted 57.9% | TK-10 renal; 10 µM 120% | ACHN renal; 10 µM unless noted 72.7% | CAKI-1 renal; 10 µM unless noted 57.4% | A498 renal 114% | CCRF-CEM leukemia 88.3% | MOLT-4 leukemia; 10 µM unless noted 72.5% | SR leukemia 69.6% | RPMI-8226 leukemia; 10 µM unless noted 61.4% | OVCAR-8 ovarian; 10 µM unless noted 87% | OVCAR-5 ovarian; 10 µM unless noted 106% | OVCAR-4 ovarian; 10 µM unless noted 84.8% | SK-OV-3 ovarian 92.8% | IGROV1 ovarian 70.3% | OVCAR-3 ovarian; 10 µM unless noted 106% | HS 578T breast; 10 µM unless noted 65.7% | NCI/ADR-RES ovarian; 10 µM unless noted 86.6%
59.8% (inactive) and 8.17% (active): TK-10 renal; 100 µM

COc1ccc(CCn2cnn3c(=O)c4ccccc4nc3c2=O)cc1OC
inactive: SK-MEL-2 melanoma; 10 µM unless noted 107% and 118% | EKVX NSCLC 106% | SN12C renal; 10 µM unless noted 107% and 101% | UO-31 renal; 10 µM unless noted 93.3% and 91.9% | TK-10 renal; 10 µM unless noted 114% and 106% | ACHN renal; 10 µM unless noted 101% and 109% | CAKI-1 renal; 10 µM unless noted 111% and 97.8% | A498 renal 90.6% and 129% | CCRF-CEM leukemia 97.6% | MOLT-4 leukemia; 10 µM unless noted 102% and 112% | SR leukemia 99.4% and 90.8% | RPMI-8226 leukemia; 10 µM unless noted 95.7% and 92.2% | OVCAR-8 ovarian; 10 µM unless noted 104% and 110% | OVCAR-5 ovarian; 10 µM unless noted 99.8% and 121% | OVCAR-4 ovarian; 10 µM unless noted 97.3% and 112% | SK-OV-3 ovarian 112% and 108% | IGROV1 ovarian 115% | OVCAR-3 ovarian; 10 µM unless noted 103% and 115% | HS 578T breast; 10 µM unless noted 98.3% and 115% | NCI/ADR-RES ovarian; 10 µM unless noted 101% and 107%

Nc1[nH][nH]c(=O)c1N=Nc1ccccc1
inactive: SK-MEL-2 melanoma; 10 µM unless noted 122% and 100% | EKVX NSCLC 85.3% and 91.3% | SN12C renal; 10 µM unless noted 97.6% and 106% | UO-31 renal; 10 µM unless noted 82.7% and 85.1% | TK-10 renal; 10 µM unless noted 112% and 109% | ACHN renal; 10 µM unless noted 91.2% and 104% | CAKI-1 renal; 10 µM unless noted 104% | A498 renal 86.8% and 86.2% | CCRF-CEM leukemia 108% | MOLT-4 leukemia; 10 µM unless noted 121% and 100% | SR leukemia 125% and 98.6% | RPMI-8226 leukemia; 10 µM unless noted 110% | OVCAR-8 ovarian; 10 µM unless noted 102% and 108% | OVCAR-5 ovarian; 10 µM unless noted 101% and 109% | OVCAR-4 ovarian; 10 µM unless noted 99.6% | SK-OV-3 ovarian 101% and 107% | IGROV1 ovarian 109% and 104% | OVCAR-3 ovarian; 10 µM unless noted 106% and 111% | HS 578T breast; 10 µM unless noted 107% and 130% | NCI/ADR-RES ovarian; 10 µM unless noted 106% and 105%

CS/C(=C\c1ccc(C(=O)c2ccc(C)cc2)n1C)S(C)=O (configuration not stated)
inactive: SK-MEL-2 melanoma; 10 µM 98.8% | SK-MEL-2 melanoma; 100 µM 81.4% | EKVX NSCLC 63.8% [100 µM] | SN12C renal; 10 µM 82% | SN12C renal; 100 µM 80.9% | UO-31 renal; 10 µM 92.2% | UO-31 renal; 100 µM 57.8% | TK-10 renal; 10 µM 108% | TK-10 renal; 100 µM 87% | ACHN renal; 10 µM 87.4% | ACHN renal; 100 µM 83.2% | CAKI-1 renal; 10 µM 75.5% | CAKI-1 renal; 100 µM 63.2% | CCRF-CEM leukemia 72.5% [100 µM] | MOLT-4 leukemia; 10 µM 93.9% | MOLT-4 leukemia; 100 µM 66.8% | SR leukemia 30.9% [100 µM] | RPMI-8226 leukemia; 10 µM 70.2% | RPMI-8226 leukemia; 100 µM 56.9% | OVCAR-8 ovarian; 10 µM 91% | OVCAR-8 ovarian; 100 µM 82.3% | OVCAR-5 ovarian; 10 µM 105% | OVCAR-5 ovarian; 100 µM 102% | OVCAR-4 ovarian; 10 µM 89% | OVCAR-4 ovarian; 100 µM 69.2% | OVCAR-3 ovarian; 10 µM 114% | OVCAR-3 ovarian; 100 µM 69% | HS 578T breast; 10 µM 91.2% | HS 578T breast; 100 µM 90.6% | NCI/ADR-RES ovarian; 10 µM 76.8% | NCI/ADR-RES ovarian; 100 µM 52.7%

COCCNC(C)=O
inactive: SK-MEL-2 melanoma; 10 µM unless noted 105% | EKVX NSCLC 105% | SN12C renal; 10 µM unless noted 97.7% | UO-31 renal; 10 µM unless noted 98.2% | TK-10 renal; 10 µM unless noted 102% | ACHN renal; 10 µM unless noted 110% | CAKI-1 renal; 10 µM unless noted 98.5% | A498 renal 89.6% | CCRF-CEM leukemia 113% | MOLT-4 leukemia; 10 µM unless noted 119% | SR leukemia 118% | RPMI-8226 leukemia; 10 µM unless noted 114% | OVCAR-8 ovarian; 10 µM unless noted 114% | OVCAR-5 ovarian; 10 µM unless noted 94.9% | OVCAR-4 ovarian; 10 µM unless noted 104% | SK-OV-3 ovarian 102% | IGROV1 ovarian 106% | OVCAR-3 ovarian; 10 µM unless noted 113% | HS 578T breast; 10 µM unless noted 106% | NCI/ADR-RES ovarian; 10 µM unless noted 120%
